These results are taken from the OligoGym collection.
Note: reference of the scale not given here.

The target in the first assay is C15orf54. As to the kind of experiment: pooled miR-30 sensor sort-seq; sequence = guide strand. The note with it: shRNA.
TATTTGAACATATAAGATGTTA displayed a sensor-assay potency score (higher = more potent) of -0.68. For TTCTGTAGGCACTACATTCTGG, the sensor-assay potency score (higher = more potent) was -0.0345. Turning to TTAAGCAATGAGCTCAATCTAG, the sensor-assay potency score (higher = more potent) is -0.475. The sequence TTCAGTTTGTGACTTTTGCTGG yielded a sensor-assay potency score (higher = more potent) of 0.098. Same read-out and setting: the result for AACAACAACAAGAATATCCTGC reads 0.568; that for TTATTTGAAAGGGACATCTGTT, -0.498; that for TTCACCTTCTTGAAGAACCTGC, 0.924. For the sequence TTCAAGATCAAACTAGGCCATG, the sensor-assay potency score (higher = more potent) is -1.17.

With TATACTTATTCTCACATCCTTT, the sensor-assay potency score (higher = more potent) was -0.462. Same read-out and setting: as for TTCCTTTACATTTATAACCATT, the figure is -1.28.

Another assay concerns the target C15orf58. The description is as above. To be noted: shRNA.
In the case of TCTTCTTGCAGCAGAGTCCCAG, the sensor-assay potency score (higher = more potent) is -0.775. The sequence TGCCTGTACGTCTTCTGCCTGG came in with a sensor-assay potency score (higher = more potent) of -0.932. The same measure, in the same setting: as for TTGAAGTTGAACTGTACAGGGT, the figure is 0.153.

TCTTGTTGAAGTTGAACTGTAC displayed a sensor-assay potency score (higher = more potent) of 0.172. In turn, TTATCAAGGACTCCAAGTCAGG registered a sensor-assay potency score (higher = more potent) of -1.43. AACATTGAAAGCTTCACCGTCC had a sensor-assay potency score (higher = more potent) of 0.994. As to TTTGGGTCTGTAGCTCCCGTAG, the sensor-assay potency score (higher = more potent) was -1.43.

Take TGAAGTTGAACTGTACAGGGTC: the sensor-assay potency score (higher = more potent) was 0.667.

Regarding ATTGAAAGCTTCACCGTCCTTT, the sensor-assay potency score (higher = more potent) worked out at 0.575. Still for that read-out and setting: as for TGTCAGGCTGCTGAAGTCCTGG, the figure is -0.843; as for ATCTTGTTGAAGTTGAACTGTA, -0.903.

Another assay has as its target C16orf55. The description is as above. To be noted: shRNA.
Consider TCTCCTTAGATTTTGGAACTGA, for which the sensor-assay potency score (higher = more potent) is -0.0429.

Sequence TTACATCAGGTTTCTCTTCCAG displayed a sensor-assay potency score (higher = more potent) of 0.199. TAGGCGTCTGCTGTACTGGGGT yielded a sensor-assay potency score (higher = more potent) of 0.489. As to TAGATTTTGGAACTGAATAGGT, the sensor-assay potency score (higher = more potent) was -0.346. TTTGGAACTGAATAGGTGGATC displayed a sensor-assay potency score (higher = more potent) of -0.304. TTCCTGGGAATGCTTCTCCATC registered a sensor-assay potency score (higher = more potent) of -1.49.

Regarding TGGACTTTTGCTTTACATCAGG, the sensor-assay potency score (higher = more potent) was -1.63. On the same count and under the same terms, the result for TTCTCCATCAACTTCTCCTTAG reads -0.561. On the same count and under the same terms, the result for TTCTCTGCTGGTCACTCCCGCT reads -1.51; that for TTATAGGCGTCTGCTGTACTGG, -0.778. Same read-out and setting: the result for TTAGATTTTGGAACTGAATAGG reads -0.116. The sequence TTTTGGAACTGAATAGGTGGAT gave a sensor-assay potency score (higher = more potent) of -0.336.

The target of a further assay is C17orf103. The description is as above. The note with it: shRNA.
Turning to TGGGACCTCGGTGTGCTGCAGG, the sensor-assay potency score (higher = more potent) is -1.5. Sequence TTGAGCCGGACAGTGAACTGGC registered a sensor-assay potency score (higher = more potent) of -0.109. Same read-out and setting: as for TCATAGAGCAGGACGGCCCGGT, the figure is -0.156; as for TTCTCCTTGACGTACTTCTGGA, -0.93; as for TAACTCTGAGTCTGTTCCCAGT, -0.884.

As for ATCTGGGACCTCGGTGTGCTGC, the sensor-assay potency score (higher = more potent) is -1.85. Same read-out and setting: as for TGTACCAGCAGGTGAGATGGGC, the figure is -0.507.
